Inconclusive results are not listed. Activity calls are given as the source filed them. Unless noted, calls come from the whole dose curve.
Experiments:
[1] = qHTS for Inhibitors of the Functional Ribonucleoprotein Complex (vRNP) of Lassa (LASV) Arenavirus: Viability assay - alamar blue signal for LASV Primary Screen (AID 1347083; calls by dose curve; tested in HEK293 reporter line; note: nearly all actives have a fitted effect of over 80% in size)
[2] = qHTS for Inhibitors of the Functional Ribonucleoprotein Complex (vRNP) of Lymphocytic Choriomeningitis Arenaviruses (LCMV): Viability assay - alamar blue signal for LCMV Primary Screen (AID 1347085; calls by dose curve; tested in HEK293 reporter line; note: nearly all actives have a fitted effect of over 80% in size)
[3] = target: Nucleoprotein (Lymphocytic choriomeningitis virus (strain Armstrong)) (UniProt P09992); experiment: qHTS for Inhibitors of the Functional Ribonucleoprotein Complex (vRNP) of Lymphocytic Choriomeningitis Arenaviruses (LCMV): LCMV Primary Screen - GLuc reporter signal (AID 1347086); note: nearly all actives have a fitted effect of over 70% in size
Chain of Nucleoprotein (Lymphocytic choriomeningitis virus (strain Armstrong)) (P09992 whole entry, looked up): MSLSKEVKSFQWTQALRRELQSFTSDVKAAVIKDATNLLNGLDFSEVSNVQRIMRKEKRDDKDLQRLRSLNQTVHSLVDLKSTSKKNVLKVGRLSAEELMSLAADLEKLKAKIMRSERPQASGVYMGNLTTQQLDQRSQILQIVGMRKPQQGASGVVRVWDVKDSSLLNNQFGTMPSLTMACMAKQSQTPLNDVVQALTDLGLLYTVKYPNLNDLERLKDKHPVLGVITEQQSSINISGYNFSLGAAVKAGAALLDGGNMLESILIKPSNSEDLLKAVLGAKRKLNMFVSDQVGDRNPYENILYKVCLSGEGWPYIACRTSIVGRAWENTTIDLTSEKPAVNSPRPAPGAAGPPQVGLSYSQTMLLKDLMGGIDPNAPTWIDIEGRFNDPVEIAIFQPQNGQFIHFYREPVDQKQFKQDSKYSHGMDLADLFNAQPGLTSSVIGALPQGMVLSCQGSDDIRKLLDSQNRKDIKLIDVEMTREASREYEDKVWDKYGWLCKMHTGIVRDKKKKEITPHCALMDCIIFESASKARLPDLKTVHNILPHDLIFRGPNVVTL
Potency is the fitted concentration of half-maximal effect.

**Q.** For `CN1[C@H]2CC(O)C[C@H]1[C@H]1O[C@H]12` (stereo partly specified), which Potency [1] is on record?
**A.** 27.3 µM (active)

**Q.** For `CC[C@H](Nc1ncnc2nc[nH]c12)c1nc2cccc(F)c2c(=O)n1-c1ccccc1`, which Potency [1] is on record?
**A.** 24.3 µM (active)

**Q.** Which results are given for `CC1(O)CC(c2nc(-c3ccc4ccc(-c5ccccc5)nc4c3)c3c(N)nccn23)C1` (stereo unspecified)?
**A.** Potency [1]: 5.44 µM (active); Potency [2]: 3.85 µM (active)

**Q.** With `Cc1cccc(C=NNc2cc(N3CCOCC3)nc(OCCc3ccccn3)n2)c1` as the compound, how does the Potency [1] read?
**A.** 1.93 µM (active)

**Q.** What about the Potency [2] of the same compound?
**A.** 1.37 µM (active)

**Q.** For `CCc1cncnc1N1CCN(Cc2nc3ccc(C(F)(F)F)cc3[nH]2)CC1`, which Potency [1] is on record?
**A.** inactive

**Q.** And the Potency [2]?
**A.** inactive

**Q.** Which Potency [1] does the source give for `Cc1cc(Nc2cc(N3CCN(C)CC3)nc(Sc3ccc(NC(=O)C4CC4)cc3)n2)n[nH]1` here?
**A.** 19.3 µM (active)

**Q.** And the Potency [2]?
**A.** 38.5 µM (active)

**Q.** With `COc1ccc2c3n(c(=NC(=O)c4cccnc4)nc2c1OC)CCN3` as the compound, how does the Potency [1] read?
**A.** 1.53 µM (active)

**Q.** What about the Potency [2] of the same compound?
**A.** 0.968 µM (active)

**Q.** What about the Potency [3] of the same compound?
**A.** 0.769 µM (active)

**Q.** For `Cc1ccc(C(=O)N(CCCN)[C@@H](c2nc3cc(Cl)ccc3c(=O)n2Cc2ccccc2)C(C)C)cc1`, which Potency [1] is on record?
**A.** inactive

**Q.** With `Cn1cc(-c2[nH]c3cc(NC(=O)[C@H](N)C4CCCCC4)cc4c3c2C=NNC4=O)cn1` as the compound, how does the Potency [1] read?
**A.** 3.43 µM (active)

**Q.** What about the Potency [2] of the same compound?
**A.** 4.85 µM (active)

**Q.** What about the Potency [3] of the same compound?
**A.** 2.73 µM (active)

**Q.** For `Cc1ccc(C(=O)Nc2ccc(CN3CCN(C)CC3)c(C(F)(F)F)c2)cc1C#Cc1cnc2cccnn12`, which Potency [1] is on record?
**A.** 1.22 µM (active)

**Q.** What about the Potency [2] of the same compound?
**A.** 3.43 µM (active)

**Q.** Which Potency [1] does the source give for `COc1cc2c(Oc3ccc(NC(=O)C4(C(=O)Nc5ccc(F)cc5)CC4)cc3F)ccnc2cc1OCCCN1CCOCC1` here?
**A.** 21.7 µM (active)

**Q.** And the Potency [2]?
**A.** 21.7 µM (active)

Source: PubChem BioAssay (NCATS)
